These results are taken from PMC7826789 (International Journal of Molecular Sciences, 2021).

Among the test systems are HIPK2; HIPK3; HIPK4; HUNK; ICK; IGF1R.
Common to all, as to conditions: Compound Concentration (nM):1000
Another assay has as its system T1, HPK1.
T1 construct: gene MAP4K1

The test system of another assay is T2, IKK-alpha.
T2 construct: gene CHUK

A further assay relates to T3, IKK-beta.
T3 construct: gene IKBKB

The next assay deals with T4, IKK-epsilon.
T4 construct: gene IKBKE
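Note: KINOMEscan scanMAX binding as percent activity remaining versus control; lower means stronger binding.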

`COc1cc(N2CCN(C(C)C)CC2)ccc1Nc1nc(Nc2ccc(F)cc2C(=O)NC[C@@H](O)CO)c2cc[nH]c2n1` [GSK1392956A]: the “Percent Control” value with HIPK2 is 23%; with HIPK3, 44%; in the assay with HIPK4 it was 1.4%; with HPK1, 86%; in the assay on HUNK, 83%; in the assay with ICK, 100%. In addition, the “Percent Control” value in the assay with IGF1R is on record as 9.8%; in the assay on IKK-alpha it was 100%; in the assay on IKK-beta, 97%; in the assay on IKK-epsilon it was 78%.

As to `Cl.O=C(Nc1ccc(Oc2ccc3[nH]c(NC(=O)c4ccccc4)nc3c2)cc1)Nc1cc(C(F)(F)F)ccc1F` [GW709042A], the “Percent Control” value was found to be 98% in the assay with HIPK2; 100% in the assay on HIPK3; 13% with HIPK4; 75% in the assay on HPK1; 90% in the assay with HUNK; 100% in the assay on ICK. The “Percent Control” value stood at 100% in the assay with IGF1R, 75% in the assay on IKK-alpha, 100% in the assay with IKK-beta and 86% with IKK-epsilon.

As for `O=C1Nc2ccc(C(=O)c3ccco3)cc2C1=Cc1cc(Cl)c(O)c(Cl)c1` [GW406108X], the “Percent Control” value with HIPK2 is 5.3%; with HIPK3, 5.4%; with HIPK4 it was 59%; in the assay with HPK1, 96%; with HUNK, 46%; in the assay on ICK, 68%. In addition, the “Percent Control” value with IGF1R is listed as 100%; in the assay on IKK-alpha, 96%; in the assay with IKK-beta, 100%; in the assay on IKK-epsilon, 30%.

For the compound `CCS(=O)(=O)c1ccc(OC)c(Nc2ncc(-c3cccc(OC)c3)o2)c1` [GW580509X], the “Percent Control” value with HIPK2 came out at 56%; with HIPK3, 45%; with HIPK4 it was 18%; in the assay on HPK1 it was 88%; in the assay on HUNK, 100%; with ICK, 100%. Also, the “Percent Control” value with IGF1R, in the assay on IKK-alpha, in the assay with IKK-beta and in the assay with IKK-epsilon was 100% in each case.

Turning to `NS(=O)(=O)c1ccc(N/N=C2\C(=O)Nc3ccc(-c4cnco4)cc32)cc1` [GW276655], the “Percent Control” value is listed as 28% with HIPK2; 20% in the assay on HIPK3; 51% in the assay with HIPK4; 100% with HPK1; 61% in the assay on HUNK; 8.8% in the assay with ICK. In addition, the “Percent Control” value in the assay with IGF1R was found to be 83%; in the assay with IKK-alpha, 55%; with IKK-beta it was 76%; with IKK-epsilon, 82%.

Take `Cl.c1ccc(Cc2nc3ccc(Nc4ncnc5ccccc45)cc3[nH]2)cc1` [GR269666A]: the “Percent Control” value was found to be 100% with HIPK2; 100% in the assay on HIPK3; 100% with HIPK4; 98% in the assay with HPK1; 100% with HUNK; 100% with ICK. For the same compound, the “Percent Control” value with IGF1R, in the assay on IKK-alpha, with IKK-beta and in the assay with IKK-epsilon was 100% each time.

Regarding `COc1cc(/C=N/Nc2ncnc3[nH]ncc23)ccc1O` [GW578748X], the “Percent Control” value in the assay with HIPK2 amounted to 19%; with HIPK3 it was 16%; in the assay on HIPK4, 85%; with HPK1 it was 80%; in the assay on HUNK it was 100%; in the assay with ICK, 75%. The “Percent Control” value was found to be 100% in the assay on IGF1R, 14% in the assay on IKK-alpha, 33% with IKK-beta and 81% with IKK-epsilon.

Consider `CCc1ccc(Oc2nccc(-c3c(-c4ccc(F)cc4)ncn3C3CCNCC3)n2)cc1` [SB-242719], for which the “Percent Control” value in the assay on HIPK2 was 92%; with HIPK3, 100%; in the assay with HIPK4, 100%; with HPK1 it was 54%; in the assay with HUNK, 86%; with ICK, 100%. Moreover, the “Percent Control” value is 97% with IGF1R, 99% in the assay on IKK-alpha, 100% in the assay with IKK-beta and 56% in the assay on IKK-epsilon.

For the compound `CCS(=O)(=O)c1ccc(OC)c(Nc2ncc(-c3cccc(F)c3)o2)c1` [GW621970X], the “Percent Control” value in the assay on HIPK2 turned out to be 87%; in the assay on HIPK3 it was 79%; in the assay on HIPK4, 74%; in the assay with HPK1, 100%; in the assay with HUNK it was 100%; with ICK it was 100%. Also, the “Percent Control” value is given as 100% with IGF1R, 100% in the assay on IKK-alpha, 100% with IKK-beta and 98% in the assay with IKK-epsilon.

Turning to `COc1ccc2cc(-c3c(-c4ccncc4)nc(-c4ccc(S(C)(=O)=O)cc4C)n3C)ccc2c1` [SB-633825], the “Percent Control” value is recorded as 82% in the assay with HIPK2; 70% in the assay on HIPK3; 63% with HIPK4; 85% in the assay with HPK1; 100% in the assay on HUNK; 69% with ICK. The “Percent Control” value in the assay with IGF1R was found to be 79%; in the assay with IKK-alpha, 57%; in the assay on IKK-beta, 66%; with IKK-epsilon, 82%.

As for `NS(=O)(=O)c1ccc(N/N=C2\C(=O)Nc3ccc(C(=O)NCCc4c[nH]cn4)cc32)cc1` [GW300660X], the “Percent Control” value in the assay on HIPK2 is reported as 7.5%; in the assay with HIPK3 it was 12%; with HIPK4, 100%; with HPK1 it was 74%; with HUNK it was 100%; in the assay with ICK, 22%. For the same compound, the “Percent Control” value in the assay on IGF1R was determined as 100%; in the assay with IKK-alpha it was 85%; with IKK-beta, 100%; in the assay with IKK-epsilon it was 100%.

For the compound `Cl.O=C(Nc1ccc(Oc2ccc3[nH]c(NC(=O)c4ccco4)nc3c2)cc1)Nc1cc(C(F)(F)F)ccc1F` [GW683134A], the “Percent Control” value in the assay on HIPK2 was 100%; with HIPK3 it was 100%; in the assay with HIPK4 it was 16%; in the assay on HPK1, 44%; in the assay on HUNK, 63%; in the assay with ICK, 100%. Also, the “Percent Control” value with IGF1R is 100%; in the assay with IKK-alpha it was 24%; in the assay with IKK-beta, 88%; in the assay with IKK-epsilon, 100%.

As for `COc1ccc(COc2ccc(Cc3cnc(N)nc3N)cc2OC)cc1` [GW632580X], the “Percent Control” value worked out at 94% in the assay with HIPK2; 100% in the assay on HIPK3; 100% in the assay on HIPK4; 100% in the assay with HPK1; 72% with HUNK; 99% in the assay with ICK. Besides, the “Percent Control” value with IGF1R came to 91%; in the assay on IKK-alpha, 94%; in the assay on IKK-beta, 100%; in the assay with IKK-epsilon it was 86%.

With `Cl.O=S1CCN(Cc2ccc(-c3ccc4ncnc(Nc5ccc(OCc6ccccc6)c(F)c5)c4c3)o2)CC1` [GW576924A], the “Percent Control” value in the assay with HIPK2 is on record as 100%; in the assay on HIPK3 it was 97%; in the assay with HIPK4, 100%; with HPK1, 95%; in the assay with HUNK, 100%; with ICK, 100%. The “Percent Control” value in the assay on IGF1R was 100%; in the assay with IKK-alpha it was 100%; with IKK-beta it was 94%; in the assay on IKK-epsilon, 100%.
